Laboratory results from PubChem BioAssay AID1244 (Sanford-Burnham Center for Chemical Genomics, 2008).
Unmarked numbers belong to inactive results. Active and inactive are the calls of the source. The rule behind the calls is not given here.

Assay: Bcl-B/Bim-BH3 peptide binding displacement, dose response, counter-screen for TR3-derived Bcl-B inhibitor project, biochemical, fluorescence polarization (AID 1244)
Conditions: Bcl-B/FITC-Bim-BH3 peptide binding

Structure (SMILES)	EC50
Cc1ccc(C)n1-c1ccc(Br)cc1C(=O)O	0.48 µM (active)
Cc1cc(C)nc(/N=C(/N)Nc2cccc(N)c2)n1	> 25 µM
